PNC inhibitor: inhibitors of perinucleolar compartment assembly; activity change (PNC), negative = inhibition, % at 10 µM; PC3M PTB-GFP, PNC prevalence imaging, 16 h; active compounds read low; hit rate 3.1% among 140,000;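 active = readout at or below -70, meaning at least 70% loss of cells showing the perinucleolar compartment, a nuclear body marking cancer cells; inconclusive = readout between -30 and a set limit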;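 also: plate controls were DMSO wells for no effect and camptothecin positive control wells for full effect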
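Compounds are pinned in duplicate onto adhered PC3M cells stably expressing GFP-tagged PTB and incubated 16 h at 37 C. Cells are then fixed, nuclei stained with Hoechst, and PNC-positive cells counted.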
ALOX12 inhib: blocks human 12-lipoxygenase activity. hit rate 0.12% among 150,000. Potency, µM (top dose mostly 57.1 µM), without a hit: at the top dose activity change, negative = inhibition, usual class: inhibitors. purified 12-hLO, xylenol orange hydroperoxide absorbance; active = well fitted inhibition curve with a large enough effect; inconclusive = small, poorly fitted or top-dose-only effect; also: potency is read from the fitted curve at half-maximal effect; nearly all actives have a fitted effect of over 55% in size
Target sequence (P18054 whole entry, looked up): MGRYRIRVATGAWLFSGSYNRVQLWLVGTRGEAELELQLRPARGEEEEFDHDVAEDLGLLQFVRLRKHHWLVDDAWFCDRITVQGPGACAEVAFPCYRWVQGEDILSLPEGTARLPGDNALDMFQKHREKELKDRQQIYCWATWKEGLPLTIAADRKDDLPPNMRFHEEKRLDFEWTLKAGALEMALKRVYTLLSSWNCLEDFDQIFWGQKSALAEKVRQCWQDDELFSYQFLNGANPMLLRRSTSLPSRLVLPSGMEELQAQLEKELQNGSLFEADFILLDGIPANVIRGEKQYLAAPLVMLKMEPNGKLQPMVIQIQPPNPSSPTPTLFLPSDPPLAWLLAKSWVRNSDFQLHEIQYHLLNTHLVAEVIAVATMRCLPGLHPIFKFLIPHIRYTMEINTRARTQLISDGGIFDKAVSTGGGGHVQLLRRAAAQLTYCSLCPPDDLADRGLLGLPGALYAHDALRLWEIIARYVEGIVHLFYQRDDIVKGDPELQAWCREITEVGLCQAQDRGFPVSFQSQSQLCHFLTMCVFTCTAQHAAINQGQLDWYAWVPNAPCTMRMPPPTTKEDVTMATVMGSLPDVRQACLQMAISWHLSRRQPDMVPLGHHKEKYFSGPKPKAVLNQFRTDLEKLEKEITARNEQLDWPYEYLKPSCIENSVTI
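150 nM 12hLO, 25 mM Hepes pH 7.0 + 0.01% Triton X-100; cpd preinc 15 min RT; 40 uM arachidonic acid, 30 min RT; Fe-XO 30 min; A573/A405 ratio as read-out.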
HPGD inh: inhibitors of human 15-hydroxyprostaglandin dehydrogenase (HPGD); P15428; purified HPGD, NADH fluorescence kinetic, PGE2 substrate; Potency, µM, for the others: at the highest dose activity change, negative = inhibition, most hits filed as inhibitors; hit rate 4.3% among 150,000; AID 894; also: potency is read from the fitted curve at half-maximal effect
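NADH formation kinetics: reaction with 30 uM PGE2 and 1 mM NAD+ (final), 20 nM enzyme, Tris-HCl pH 8 with Tween 20, after 15 min compound preincubation at room temperature. Fluorescence change, last versus first of five reads.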
Lamin A splicing: LMNA splicing modulation; Potency, µM (highest dose often 46.1 µM), for the others: top-dose ratio change, negative = inhibition, most hits filed as inhibitors; HeLa LMNA splicing GFP/RFP minigene ratio, 48 h; hit rate 0.01% among 200,000; AID 1487; active = well fitted inhibition curve with a large enough effect in the signal ratio, with a control signal flat, not every such curve was filed as active; inconclusive = small, poorly fitted or top-dose-only effect, or effect the other way, or a change in a side signal; the % refers to the signal ratio; also: potency is read from the fitted curve at half-maximal effect
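S3 HeLa stable clones carrying a lamin A-EGFP splicing minigene plus DsRed2 were seeded at 600 cells/well in Opti-MEM with 2% FBS, pin-dosed and incubated 48 h at 37°C. Acumen cytometry (488 nm) gave the GFP/RFP total-intensity ratio.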
ALDH1A1 inh: inhibitors of human aldehyde dehydrogenase 1A1; P00352; Purified ALDH1A1, NADH fluorescence, propionaldehyde substrate; Potency, µM (doses to about 75.3 µM), for inactives: at the highest dose activity, negative = inhibition, hits mostly inhibitors; hit rate 7.3% among 220,000;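 also: potency is read from the fitted curve at half-maximal effect; plate controls were no enzyme wells and a reference inhibitor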
The depositor's hits bear a star; u = inconclusive; x = no result shown; [ ] = another dose, or the depositor's remark. In the library only some 10% were active in any assay of this set; here they are far more common. Unless noted, calls follow the shape of the dose curve; as a rule, active = well fitted inhibition curve with a large enough effect (not every such curve was filed as active); inconclusive = small, poorly fitted or top-dose-only effect, or another doubt; inactive = no such curve, though single readings can be large or run the other way. Unless noted, % is scaled to controls: 0 for no effect and ±100 for the full control effect.

SMILES | PNC inhibitor | ALOX12 inhib | HPGD inh | Lamin A splicing | ALDH1A1 inh
C=CCSC1=Nc2sccc2C2=NC(=O)CN12 | 80 | -2% | -9% | -12% | 14µM*
Cc1ccccc1Oc1cc(-n2ncc(Cl)c(Cl)c2=O)ncn1 | -87* | -4% | -17% | u | 1.6µM*
COc1ccc(-c2ccc(=O)n(CC(=O)NC3CCc4ccccc43)n2)cc1OC (configuration not stated) | x | x | x | -10%[46 µM] | -2%
CC1CCCC(NC(=O)COC(=O)COc2ccc(Cl)cc2)C1C (configuration not stated) | u | 6% | -11% | 2% | 1µM*
N#CC1=C(SCC(=O)NCc2ccccc2)NC(=O)CC1c1ccco1 (configuration not stated) | -3 | 3% | -10% | -15% | 8.9µM*
CCCCCCc1c(C[C@H](N)C(=O)O)o[nH]c1=O | x | 1% | -3% | x | 4%
COc1cc(-c2cc(OC)c3c(C)oc(C)c3c(=O)c2)ccc1OC(=O)c1ccccc1C | x | x | x | -21%[46 µM] | x
CCOC(=O)c1c(C)oc2c1c(C=NC1CCS(=O)(=O)C1)c(O)c1ccccc12 (configuration not stated) | -29 | 2% | -20% | -2% | 7%
O=C(N=C1c2ccccc2CN1c1ccc(F)cc1)c1ccc(Cl)nc1 | -28 | 1% | -7% | -8% | 28µM*
CCC(CC)c1nnc(NC(=O)c2cc([N+](=O)[O-])ccc2N2CCCCC2)s1 | 28 | 1% | -20% | 9% | 7.9µM*
CC1(C)CC(=O)C(C=N)=C(O)C1 | 34 | 3% | 0% | 3% | -2%
O=C(N/N=C/c1ccc2c(c1)OCO2)c1cc(-c2ccc(F)cc2)nc2ccccc12 | -96* | 2% | u | u | -7%
Cc1ccc(C(=O)NCC(C)(C)N2CCOCC2)s1 | 4 | -4% | 2% | 7% | 0%
Cc1ccc(S(=O)(=O)NCCNC(=O)N2CCOCC2)cc1 | 7 | -3% | -8% | 8% | -1%
O=C(c1c[nH]c(C(=O)N2CCN(Cc3ccccc3)CC2)c1)C1CCCCC1 | x | x | x | u | 7.9µM*
COc1ccc(S(=O)(=O)N(CC(=O)NC2CC2)C2CCCCC2)cc1Cl | 18 | -3% | -6% | 1% | 8.9µM*
CCOc1ccc(C(=O)Nc2nnc(C(C)C)s2)cc1OCC | 44 | 3% | 28µM* | 13% | 25µM*
CCN(CC)S(=O)(=O)c1cccc(NC(=O)COC(=O)/C=C/c2ccco2)c1 | 52 | -5% | -13% | u | 25µM*
CCC(=O)c1ccc(N2CCN(C(=O)COc3ccccc3F)CC2)c(F)c1 | x | x | x | x | -15%
Cc1cc(C)nc(/N=c2/ssnc2Cl)c1 | -27 | -14% | 13µM* | 2% | 4µM*
COC(=O)c1ccc(C)cc1 | x | -2% | -8% | x | -10%
CN(C)S(=O)(=O)c1ccc2c(c1)N(CC(=O)N1CCN(c3cccc(Cl)c3)CC1)CCS2 | x | x | x | 23%[46 µM] | x
CCCOc1ccc(C(=O)N2CCCc3ccccc32)cc1 | u | -4% | 16µM* | -7% | 6.3µM*
COc1ccc(C(=O)NCC(c2ccco2)S(=O)(=O)c2cccs2)cc1OC (configuration not stated) | x | x | x | 3%[46 µM] | x
Cc1cc2c(=O)oc(-c3ccc(F)cc3)nc2s1 | x | x | x | x | 16µM*
SMILES | PNC inhibitor | ALOX12 inhib | HPGD inh | Lamin A splicing | ALDH1A1 inh
CCCCCC(=O)CC[C@@H]1[C@@H](C/C=C\CCCC(=O)O)[C@@H](O)C[C@H]1O | x | 1% | -6% | x | -2%
CCNC(=O)c1ccc(C2SCC(=O)N2Cc2ccco2)cc1 (configuration not stated) | 85 | 1% | -25% | 10% | -8%
S=C(NCc1ccc(Cl)cc1)Nc1ccccc1 | -2 | u | 18µM* | u | -6%
CCOc1ccc(NC(=O)c2ccccc2O)cc1 | -104* | 7% | -13% | u | 0%
C/C=C/c1ccc(OCCCNC(C)CC)c(OC)c1 (configuration not stated) | 55 | -10% | -9% | 11% | 16µM*
Cc1ccc(C(NC(=O)N2CCN(C)CC2)C(Cl)Cl)cc1F (configuration not stated) | x | x | x | 1%[46 µM] | u
O=C(c1cc2ccccc2c(=O)o1)N1CCCc2ccccc21 | -29 | -4% | -5% | u | 4.5µM*
COCC(=O)N1CCC2(CC1)CCN(C(=O)NC(C)C)CC2 | x | -1% | -5% | x | u
COc1ccc(CNC(=O)C2COc3ccccc3O2)c(OC)c1 (configuration not stated) | 12 | -15% | 4.5µM* | 7% | u
CC(=O)Nc1nonc1-c1nnc(SCc2ccc(F)cc2)n1C | x | x | x | 19%[46 µM] | x
CC(=O)N1CCC(=NNc2ncc(C(F)(F)F)cc2Cl)CC1 | x | x | x | x | 16µM*
NCCCNCCCCNCCCNC(=O)CCc1ccc(O)cc1 | x | -4%[0.00818 µM] | -12% | x | 1%[13.5 µM]
N#C/C(=C\c1coc2ccccc2c1=O)C(N)=S | x | x | x | u | 32µM*
CN(C)S(=O)(=O)c1ccc(C(=O)Nc2ccccc2SCCC#N)cc1 | x | x | x | u | 16µM*
Cn1c(=S)[nH]c2c(c1=O)C(C)(C)Cc1ccccc1-2 | x | x | x | x | 8.9µM*
O=C1OCC/C1=C\c1ccc2c(c1)OCO2 | x | x | x | x | 3%
O=C(NC1CCCC1)c1nc2c(nnn2Cc2ccccc2Cl)c(=O)[nH]1 | 20 | 2% | u | 2% | -2%
CCOC(=O)Nc1sc2c(c1C#N)CCC(C)C2 (configuration not stated) | -12 | -27% | -9% | 30% | u
O=C(CSc1ccc(-c2cccs2)nn1)N1CCCCCC1 | u | 2% | 11µM* | -5% | -5%
Cc1cc(CNC(=O)[C@H](C)[C@@H]2C[C@@]2(C)[C@@H](NC(=O)OCc2ccccc2)c2ccccc2)nn1C | 41 | -2% | -16% | u | u
OC/C=C/c1ccc(O)c(O)c1 | x | 1% | -6% | -2% | u
O=C(COc1ccc2ccccc2c1)N1CCN(C(=O)c2ccco2)CC1 | x | x | x | 22%[46 µM] | u
Cc1nc(NC(=O)CCl)sc1C(=O)N(C)C | x | x | x | -22%[46 µM] | 32µM*
O=C(c1ccco1)N1CCN(C(=O)N2c3ccccc3Sc3ccccc32)CC1 | -89* | -4% | -11% | u | u
O=C1C(CCC(O)c2ccc(F)cc2)C(c2ccc(O)cc2)N1c1ccc(F)cc1 (configuration not stated) | x | -8% | -18% | u | 11%
CC1(C)CC2CN(C(=O)Cc3ccccc3)C(C)(C2)C1 (configuration not stated) | x | x | x | x | 18µM*
Cc1ccc(C)c(-c2ccc(C(=O)O)o2)c1 | x | 2%[0.00818 µM] | u | x | u

Assay outcomes as filed in PubChem.
